“And” between values parts separate entries of the source, which are not always exact repeats. Equal values may be shown once. The whole screen tested about 6,400 compounds, of which about 610 (9.5%) were called active. Rule as the data show it: active = activity change below about -70%; inconclusive = no clear call, values can overlap the other calls; inactive = above that. Only a selection was taken, and actives are over-represented in it overall. Some structures have more than one record in an assay (separate samples or runs), and their calls can disagree.
Test: Toxoplasma gondii ME49Luc growth in HeLa cells, luciferase, no IFN-y, primary screen (AID 1259421)
Conditions: T. gondii ME49Luc in HeLa, 72 h, stronger effect = lower value, concentration not given here

Compound	activity change, negative = inhibition
COc1cc(N2CCC(N3CCN(C)CC3)CC2)ccc1Nc1ncc(Cl)c(Nc2ccccc2S(=O)(=O)C(C)C)n1	-84.8% (active)
Oc1c(Cl)cc(Cl)c(Cl)c1Cc1c(O)c(Cl)cc(Cl)c1Cl	-88.2% (active) and -95.3% (active)
COc1cc(OC)c(/C=C/S(=O)(=O)Cc2ccc(OC)c(NCC(=O)O)c2)c(OC)c1	-46.4% (inactive)
C[C@H](NC(=O)C(C)(C)Oc1ccc(C(F)(F)F)cn1)[C@@H](Cc1ccc(Cl)cc1)c1cccc(C#N)c1	-17.6% (inactive)
CNC(=O)c1c(-c2ccc(F)cc2)oc2cc(N(CCO)S(C)(=O)=O)c(C3CC3)cc12	4.4% (inactive)
C[C@H]1CCO[C@H]2Cn3cc(C(=O)NCc4ccc(F)cc4F)c(=O)c(O)c3C(=O)N21	25.9% (inactive)
Fc1ccc2nc(CCC#Cc3ccccn3)cn2c1	1.01% (inactive)
CC1CCCC(C)N1NC(=O)c1ccc(Cl)c(S(N)(=O)=O)c1 (stereo not given)	15.9% (inactive)
CCC(=O)OCC(=O)[C@@]1(OC(=O)CC)[C@@H](C)C[C@H]2[C@@H]3CCC4=CC(=O)C=C[C@]4(C)[C@@]3(F)[C@@H](O)C[C@@]21C	-3.54% (inactive)
CC(=O)OCC(=O)[C@@]1(O)CCC2C3C[C@H](C)C4=CC(=O)C=CC4(C)C3[C@@H](O)CC21C (stereo not given in full)	-6.72% (inactive)
NC(=O)c1ccc(-c2nc(-c3ccc4c(c3)OCO4)c(-c3ccccn3)[nH]2)cc1	-37% (inactive)
O=C(COc1ccc(C(=O)c2ccccc2)cc1)NC1CCN(Cc2ccccc2)CC1	-17.8% (inactive)
CCC(=O)OCC(=O)[C@@]1(OC(=O)CC)[C@@H](C)C[C@H]2[C@@H]3CCC4=CC(=O)C=C[C@]4(C)[C@@]3(Cl)[C@@H](O)C[C@@]21C	-74.6% (active) and -1.83% (inactive)
Cc1[nH]cnc1CN1CCc2c(c3ccccc3n2C)C1=O	17% (inactive)
Cc1[nH]nc2ccc(-c3cncc(OC[C@@H](N)Cc4ccccc4)c3)cc12	-82.2% (active)
COc1cc2oc3cc(OC)c(OC)c(CC=C(C)C)c3c(=O)c2c(O)c1CC=C(C)C	7.82% (inactive)
O=C1c2ccccc2C(=O)C1c1ccccc1	-3.55% (inactive)
O=c1[nH]c(=O)n([C@H]2C[C@H](O)[C@@H](CO)O2)cc1Br	12.7% (inactive)
COc1cc(-c2ccc(=O)[nH]n2)ccc1OC(F)F	-98.8% (active) and -89.5% (active)
O=C(O)c1cc(Oc2ccc([N+](=O)[O-])cc2)cc(Oc2ccc([N+](=O)[O-])cc2)c1	4.54% (inactive) and 5.04% (inactive)
CC(C)[C@H](NS(=O)(=O)c1ccc(-c2ccc(Br)cc2)cc1)C(=O)O	4.75% (inactive)
Fc1ccc(-n2cc(CCCCN3CCC4(CC3)OCc3ccccc34)c3ccccc32)cc1	-77.2% (active)
CC(=O)Oc1c(C)cc(OCC(O)CNC(C)C)c(C)c1C (stereo not given)	-4.5% (inactive)
c1ccc(Oc2nc(NC3CCCCC3)c3[nH]cnc3n2)cc1	-6.74% (inactive)
COc1ccc(S(=O)(=O)Nc2nnc(CC(C)C)s2)cc1	16.5% (inactive)
N#C/C(=C1/SCC(c2ccccc2Cl)S1)n1ccnc1 (stereo not given)	12.5% (inactive)
CCNC(=O)[C@H]1O[C@@H](n2cnc3c(N)nc(NCCc4ccc(CCC(=O)O)cc4)nc32)[C@@H](O)[C@@H]1O	9.76% (inactive)
CCCN(CCc1cccs1)[C@H]1CCc2c(O)cccc2C1	10.9% (inactive)
CCS(=O)(=O)N(C)[C@H]1c2cc(C#N)ccc2OC(C)(C)[C@@H]1O (racemic)	9.6% (inactive)
O=C(Nc1cc(Cl)cc(Cl)c1O)c1c(O)c(Cl)cc(Cl)c1Cl	1.68% (inactive)
